Results with a measured potency or affinity are listed apart.
Key:
[1] = tested on: Klebsiella pneumoniae; details: Concentration 32 ug.mL-1; ASSAY_TEST Inhibition of Bacterial Growth; detection method Absorption (OD600); MEDIA CAMHB; plate type 384well; NBS; CORNING #3640; time 18 hr
[2] = tested on: Candida albicans; details: 32 ug/mL
[3] = tested on: Cryptococcus neoformans; details: Concentration 32 ug.mL-1; ASSAY_TEST Inhibition of Fungal Growth; detection method Resazurin; Absorption (OD600-OD570); plate type 384well; NBS; CORNING #3640

`COc1ccc(-c2cc(-c3ccccc3)c(C#N)c(N)n2)cc1` gave an Inhibition [1] of -4.32%, an Inhibition [2] of -5.4% and an Inhibition [3] of -104.15%.

Compound `COC1=C(C#N)CC(C)C(=O)N1` (stereo unspecified) has an Inhibition [1] of 6.94%, an Inhibition [2] of 1.01% and an Inhibition [3] of -33.52%.

Compound `N#Cc1cc(C#N)c(NCCCCC2CCN(Cc3ccccc3)CC2)nc1N` has an Inhibition [1] of 18.34%, an Inhibition [2] of 1.01% and an Inhibition [3] of -105.28%.

In the case of `Cc1ccc(S(=O)(=O)N[C@H]2CC[C@H](O)CC2)cc1`, the Inhibition [1] is reported as 11.86%, the Inhibition [2] is reported as 0.9% and the Inhibition [3] is reported as -40.23%.

Compound `N#CC1=C(N)Oc2c(ccc3ccccc23)C1c1c(Cl)cccc1Cl` (stereo unspecified) has an Inhibition [1] of 5.34%, an Inhibition [2] of -0.77% and an Inhibition [3] of -4.89%.

`COC1=C(C#N)C(c2ccccc2)C(C=O)=C(Cl)N1` (stereo unspecified) gave an Inhibition [1] of 16.25%, an Inhibition [2] of 4.19% and an Inhibition [3] of -31.69%.

With `C=C1CN(C)c2c(C#N)c(-c3ccccc3)c(C#N)c(=N)n21` the Inhibition [1] was 8.43%, the Inhibition [2] was -0.24% and the Inhibition [3] was -51.34%.

Compound `COc1ccc(C2c3c(ccc4ccccc34)OC(=N)C2(Br)C#N)cc1` (stereo unspecified) has an Inhibition [1] of 10.22%, an Inhibition [2] of 17.9% and an Inhibition [3] of -84.01%.

For `CCOC(=O)/C(C#N)=C\c1ccc(C)cc1`, the Inhibition [1] was 18.72%, the Inhibition [2] was 1.42% and the Inhibition [3] was -4.89%.

For `Cc1[nH]nc2c1C(c1cccc([N+](=O)[O-])c1)C(C#N)=C(N)O2` (stereo unspecified), the Inhibition [1] was 18.43%, the Inhibition [2] was -0.54% and the Inhibition [3] was -0.61%.

For `CC(C)(C)OC(=O)Nc1ccccn1`, the Inhibition [1] was 24.53%, the Inhibition [2] was 0.46% and the Inhibition [3] was -68.78%.

For `Nc1c2c(nc3ccc([N+](=O)[O-])cc13)CCCC2`, the Inhibition [1] was 16.59%, the Inhibition [2] was 2.09% and the Inhibition [3] was -74.97%.

`Cc1nc(NCc2ccccc2)c2cnn(-c3ccccc3)c2n1` showed an Inhibition [1] of 15.01%, an Inhibition [2] of -0.57% and an Inhibition [3] of -3.46%.

For `CNC(=O)c1cc2cc(OCc3ccccc3)ccc2n1C`, the Inhibition [1] was 4.29%, the Inhibition [2] was 3.06% and the Inhibition [3] was -45.34%.

In the case of `N#CC1=C(N)Oc2c(ccc3ccccc23)C1c1ccc(Cl)c(Cl)c1` (stereo unspecified), the Inhibition [1] is reported as -23.32%, the Inhibition [2] is reported as 1.53% and the Inhibition [3] is reported as -2.77%.

For `COc1ccc(C2C(C#N)=C(N)Oc3[nH]nc(C)c32)cc1` (stereo unspecified), the Inhibition [1] was -10.09%, the Inhibition [2] was 1.54% and the Inhibition [3] was -3.79%.

`O=Cc1c[nH]c2ccccc12` [3-FORMYLINDOLE] showed an Inhibition [1] of 22.42%, an Inhibition [2] of 1.76% and an Inhibition [3] of -4.21%.

In the case of `COc1ccc2c(c1)cc(C(=O)Nc1ccccc1)n2C`, the Inhibition [1] is reported as 8.32%, the Inhibition [2] is reported as 2.05% and the Inhibition [3] is reported as -38.47%.

In the case of `Cc1ccc2nc(Cl)c(/C=N/OCc3ccccc3)cc2c1`, the Inhibition [1] is reported as 9.15%, the Inhibition [2] is reported as 2.45% and the Inhibition [3] is reported as -9.27%.

With `CC(C)(C)OC(=O)N[C@H]1CC[C@H](O)CC1` the Inhibition [1] was 7.91%, the Inhibition [2] was 0.02% and the Inhibition [3] was -36.58%.

`Cc1nc(Nc2ccccc2)c2c(C)nn(-c3ccccc3)c2n1` gave an Inhibition [1] of -3.39%, an Inhibition [2] of -2.39% and an Inhibition [3] of -3.19%.

`O=C(COc1ccc2ccccc2c1)N/N=C/c1c[nH]c2ccccc12` showed an Inhibition [1] of 8.99%, an Inhibition [2] of 0.9% and an Inhibition [3] of -4.09%.

`CCOC(=O)C1=C(C)OC(N)=C(C#N)C1c1ccc([N+](=O)[O-])cc1` (stereo unspecified) gave an Inhibition [1] of 12.45%, an Inhibition [2] of -0.07% and an Inhibition [3] of -64.89%.

For `COc1cccc(C=C2N=C(c3ccccc3)OC2=O)c1OC(C)=O`, the Inhibition [1] was 0.25%, the Inhibition [2] was -1.1% and the Inhibition [3] was -5.03%.

`CCOC(=O)C1=C(C)OC(N)=C(C#N)C1c1cccs1` (stereo unspecified) was tested, and the Inhibition [1] was 7.75%, the Inhibition [2] was 0.39% and the Inhibition [3] was -27.56%.

`CNC(=O)c1cc2cc(OC)ccc2[nH]1` was tested, and the Inhibition [1] was 17.99%, the Inhibition [2] was -0.84% and the Inhibition [3] was -6.03%.

For `Cc1nc(NO)c2c(C)nn(-c3ccccc3)c2n1`, the Inhibition [1] was 17.6%, the Inhibition [2] was 0.21% and the Inhibition [3] was -3.47%.

`O=C(NNCc1c[nH]c2ccccc12)c1cccc2ccccc12` gave an Inhibition [1] of 7.23%, an Inhibition [2] of 1.53% and an Inhibition [3] of -1.11%.

`CCOC(=O)C1=C(C)OC(N)=C(C#N)C1c1ccccc1` (stereo unspecified) showed an Inhibition [1] of 11.23%, an Inhibition [2] of 6.07% and an Inhibition [3] of -42.71%.

`N#CCC(=C(C#N)C#N)c1ccccc1` showed an Inhibition [1] of 11.23%, an Inhibition [2] of 5.35% and an Inhibition [3] of -3.99%.

With `C#CCN(C)c1nc(NCCCCC2CCN(Cc3ccccc3)CC2)c(C#N)cc1C#N` the Inhibition [1] was 0.44%, the Inhibition [2] was 3.03% and the Inhibition [3] was -41.21%.

With `O=C(N/N=C/c1c[nH]c2ccccc12)c1cc2ccccc2[nH]1` the Inhibition [1] was 11.64%, the Inhibition [2] was 0.51% and the Inhibition [3] was -6.47%.

`Cc1ccc(C(O)SNNc2nc(C)nc3c2c(C)nn3-c2ccccc2)cc1` (stereo unspecified) was tested, and the Inhibition [1] was 11.05%, the Inhibition [2] was -0.04% and the Inhibition [3] was -5.24%.

`N#Cc1c(N)nc(N2CCOCC2)c(C#N)c1-c1ccccc1` was tested, and the Inhibition [1] was 3.68%, the Inhibition [2] was 1.23% and the Inhibition [3] was -3.16%.

`N#CC1=C(N)Oc2c(ccc3ccccc23)C1c1cccc([N+](=O)[O-])c1` (stereo unspecified) gave an Inhibition [1] of 11.95%, an Inhibition [2] of 2.35% and an Inhibition [3] of -36.01%.

`Nc1c2c(nc3c1C(c1ccc([N+](=O)[O-])cc1)c1c(ccc4ccccc14)O3)CCCC2` (stereo unspecified) gave an Inhibition [1] of 9.13%, an Inhibition [2] of 1.59% and an Inhibition [3] of -0.47%.

With `CC(=O)Oc1cccc(C=C2N=C(c3ccccc3)OC2=O)c1` the Inhibition [1] was 1.18%, the Inhibition [2] was 2.1% and the Inhibition [3] was -5.65%.

Source: ChEMBL document CHEMBL4513135, “CO-ADD screening of IQOG CSIS (Spain) compounds”
